Screening data from PubChem BioAssay.
HP1b chromo inh – HP1-beta chromodomain-methylated histone interaction inhibition; P83916; AlphaScreen HP1-beta / biotin-H3K9me3 peptide binding; actives 0.56% (n = 390,000); Potency, µM (doses to about 114 µM), inactives show at the highest dose activity change, negative = inhibition, actives largely listed as inhibitors; further: potency means the concentration at half of the fitted maximal effect; nearly all actives have a fitted effect of over 70% in size
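Compound inhibition of the preformed complex between 50 nM HP1-beta and 50 nM biotinylated H3K9me3 peptide was read by AlphaScreen. Buffer was PBS pH 7.4 with 0.01% Tween-20. Incubations ran 30 min at room temperature, with 10 ug/mL donor/acceptor beads.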
G9a block – inhibitors of human histone lysine methyltransferase G9a; Q96KQ7; G9a H3K9 monomethylation, AlphaScreen, 2 h; Potency, µM (titrated, usually from 102 µM), without a hit: at the top dose activity, negative = inhibition, actives largely listed as inhibitors; actives 8.8% (n = 350,000); AID 504332; further: potency means the concentration at half of the fitted maximal effect; on the % scale 0 is the no-effect control and ±100 the full control effect; nearly all actives have a fitted effect of over 75% in size
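Compounds were preincubated with 20 nM G9a for 15 min, after which biotinylated H3K9 peptide (500 nM) and SAM (20 uM) started a 2 h room-temperature reaction. Monomethylated product was quantified by antibody-based AlphaScreen chemiluminescence.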
JMJD2A Tudor inh – JMJD2A Tudor domain (human) inhibition; O75164; AlphaScreen JMJD2A-Tudor / H3K4me3 peptide binding; Potency, µM (highest dose often 114 µM), for inactives: at the highest dose activity change, negative = inhibition, usual class: inhibitors; actives 4.4% (n = 390,000); further: potency means the concentration at half of the fitted maximal effect; on the % scale 0 is the no-effect control and ±100 the full control effect; nearly all actives have a fitted effect of over 50% in size
BAZ2B inh – inhibitors of human BAZ2B bromodomain | AlphaScreen BAZ2B-H3K14Ac peptide displacement | Potency, µM (series often up to 114 µM), without a hit: top-dose activity change, negative = inhibition, actives largely listed as inhibitors | actives 4.4% (n = 360,000) | AID 504333; further: potency means the concentration at half of the fitted maximal effect; on the % scale 0 is the no-effect control and ±100 the full control effect; nearly all actives have a fitted effect of over 60% in size
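BAZ2B 50 nM plus b-H3(5-23)K14Ac 50 nM, PBS pH 7.4/0.01% Tween-20, 30 min RT; compound added (max 110 uM), 30 min RT; streptavidin donor/Ni-chelate acceptor beads 10 ug/mL final, 20 min dark; AlphaScreen read.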
CtBP-E1A blk – blocks the CtBP interaction with E1A | activity change, % (test concentration not listed) | actives 0.49% (n = 340,000) | AlphaScreen GST-E1A/His-CtBP binding, 1536-well; active compounds read low | AID 651724; in the data active means activity change below about -65%; inconclusive means mostly about -30% to -63%; further: on the % scale 0 is the no-effect control and ±100 the full control effect
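Steps: dispense buffer (Tris pH 8.0, NaCl 300 mM, TCEP 1 mM, BSA, Tween 20); add 5X protein mix (GST-E1A, His-CtBP, 125 nM each); pin 23 nL compound; 2 h at 37 °C, dark; add 5X beads (50 ug/mL); 1 h; read.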
Six1-Eya2 blk – Six1/Eya2 interaction inhibition; Q15475+O00167; AlphaScreen GST-Six1/His-Eya2 binding, biochemical; active compounds read low; activity change, % (test concentration not listed); actives 0.56% (n = 360,000); AID 651725; in the data active means activity change below about -65%; inconclusive means mostly about -30% to -63%; further: on the % scale 0 is the no-effect control and ±100 the full control effect
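AlphaScreen with GST-Six1 and His-Eya2 (5X mix: 250 nM and 500 nM), glutathione donor and nickel acceptor beads; buffer 50 mM Tris pH 8.0, 300 mM NaCl, 1 mM TCEP; 1 h at 37 C in the dark.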
* hit, by the source's call; ? = inconclusive; / = no result shown; [ ] = another dose, or the depositor's remark. An excerpt weighted towards active compounds, which were near 10% of everything screened. Unless noted, the call rests on the fitted dose curve; in most records, active means well fitted inhibition curve with a large enough effect; inconclusive means small, poorly fitted or top-dose-only effect; inactive means no such curve, though single readings can be large or run the other way.

SMILES	HP1b chromo inh	G9a block	JMJD2A Tudor inh	BAZ2B inh	CtBP-E1A blk	Six1-Eya2 blk
Cc1ccc(S(=O)(=O)CCC(=O)Nc2nc(-c3ccccn3)cs2)cc1	44%	15%[12.7 µM]	89µM*	?	-73*	?
O=C(NCc1cccs1)C1CCCN1C(=O)Nc1ccccc1[N+](=O)[O-] (stereo unspecified)	6%	-7%[59 µM]	-5%	7%	-18	1
O=S(=O)(CCN1CCN(C(c2ccccc2)c2ccccc2)CC1)C(F)(F)F	-10%	3.5µM*	-16%	/	5	4
CC1=C/C(=C(/c2ccc(O)c(C)c2)c2ccccc2S(=O)(=O)O)C=CC1=O	?	-15%[12.7 µM]	-20%	50µM*	?	?
CN(C)c1ccc(NC(=O)CN2CCC(N3CCCCC3)CC2)cc1	?	2.2µM*	?	45µM*	11	-1
CCc1nnc(NC(=O)c2ccc(S(=O)(=O)N(C)c3ccccc3)cc2)o1	6%	-19%	25µM*	/	-23	-17
CCN1CC2=C(OC(N)=C(C#N)C2c2ccccc2)/C(=C\c2ccccc2)C1 (stereo unspecified)	-23%	-13%[59 µM]	-33%	?	0	-13
CCOC(=O)Cc1csc(NC(=O)CCSc2ccccc2)n1	34%	50µM*	-5%	-16%	6	4
O=C(/C=C/c1ccccc1Cl)NC1CCS(=O)(=O)C1 (stereo unspecified)	-18%	6%	5µM*	0%	-2	11
CC(C)NC(=S)NC(=O)c1ccc(-c2ccccc2)cc1	-6%	40µM*	-33%	-31%	-19	-16
CCOc1ccc2nc(SCC(=O)N(CC(C)C)c3c(N)n(Cc4ccccc4)c(=O)[nH]c3=O)[nH]c2c1	16%	50µM*	-9%	-2%	16	-8
NC(=O)C1CCN(c2oc(-c3ccccc3F)nc2S(=O)(=O)c2ccc(Cl)cc2)CC1	53%	?	-20%	-25%	0	26
Cc1cccc(N2CCN(C(=O)Cn3ncc4c3-c3ccccc3OC4)CC2)c1C	11%	?	-29%	-22%	/	/
Cc1nc2cc(C(=O)O)ccc2n1-c1ccccc1	43%	?	-9%	5%	4	7
C[C@H](NC(=O)[C@@H]1Cc2ccccc2CN1C(=O)OC(C)(C)C)C(=O)NC1CCCCC1	28%	10%	7%	-12%	6	3
COc1ccccc1CCNC(=O)C(=O)NCC(c1cccs1)S(=O)(=O)c1ccc(F)cc1 (stereo unspecified)	36%	-2%[59 µM]	-9%	3%	/	/
COc1cccc2c(SCC(=O)N/N=C/c3ccccc3)cc(C)nc12	15%	-16%	-19%	2%	-2	-7
Cc1cccc(C(=O)NC2CCN(C(=O)NCc3ccccc3)CC2)c1	-38%	11µM*	?	-39%	4	1
O=C(COc1ccccc1)Nc1cccc(-c2ccc(N3CCOCC3)nn2)c1	11%	-37%	-14%	6%	-3	-7
Cc1cc(NS(=O)(=O)c2ccc(Nc3nc(-c4sc(N)nc4C)cs3)cc2)no1	?	-10%[12.7 µM]	56µM*	?	-90*	-91*
Cc1cc(O)cc2c(=O)c3ccccc3sc12	-17%	-23%	2%[11.4 µM]	-28%	/	-2
CCCC1CCC(=NNS(=O)(=O)c2ccc(C)c([N+](=O)[O-])c2)CC1 (stereo unspecified)	23%	7.1µM*	-33%[57.1 µM]	-6%	-5	-11
Cc1ccc(/C(O)=C2/C(=O)C(=O)N(CCN3CCOCC3)C2c2cccnc2)cc1 (stereo unspecified)	46%	?	89µM*	10%	44	24
CC1CC(C(F)F)n2nc(C(=O)O)cc2N1 (stereo unspecified)	-3%	1%	20µM*	-11%	6	6
CC(C)COc1ccc(C(=O)Nc2ccc(S(=O)(=O)Nc3ncccn3)cc2)cc1	25%	-3%[59 µM]	-15%	0%	/	/
SMILES	HP1b chromo inh	G9a block	JMJD2A Tudor inh	BAZ2B inh	CtBP-E1A blk	Six1-Eya2 blk
COc1ccc(CN2C(=O)c3cccnc3C2=O)cc1S(=O)(=O)N1CCCCC1	9%[57 µM]	-29%	-15%	?	/	0
COc1ccc(S(=O)(=O)c2nnn(-c3cc(Cl)c(OC)cc3OC)c2C)cc1	27%	-38%[59 µM]	-18%	-25%	/	/
Cc1csc2nc(COc3cccc(NC(=O)c4ccccc4F)c3)cc(=O)n12	55%	2%[59 µM]	-23%	-2%	/	/
CCOC(=O)CSC1=C(C#N)C(=O)NC(c2ccc(OC)c(OC)c2)S1 (stereo unspecified)	?	?	40µM*	50µM*	-7	0
CC(C(=O)Nc1ccccc1C(=O)N1CCOCC1)N(c1ccc(Cl)cc1)S(C)(=O)=O (stereo unspecified)	?	4%	11µM*	-14%	7	7
Cc1ccc(NC(=O)C(=O)NCC(c2cccnc2)N2CCN(C)CC2)cc1C (stereo unspecified)	23%	-22%[59 µM]	-12%	-16%	/	/
CCOc1cc2[nH]c(=S)n(C(C)C)c(=O)c2cc1OCC	49%	3%	-4%	17%	-6	-11
Cc1cnc(C(=O)OCC(=O)c2cc(C)n(CCc3ccc(F)cc3)c2C)cn1	/	/	/	/	-7	-5
CCOC(=O)N1CCN(CCC(=O)c2ccc(Cl)cc2)CC1	18%	?	-14%	22%	-1	12
CCOc1ccccc1NC(=O)CSc1nc2ccccc2c2nc(CCn3cncc3C)nn12	21%	?	-26%	56µM*	/	/
Cc1ccc(NC(=O)C2c3ccccc3-c3ccccc32)cc1	/	/	/	/	3	4
N#Cc1nc(Cc2cccc3ccccc23)oc1N1CCN(c2ccccc2)CC1	?	22µM*	?	?	-24	-24
O=C(c1cnn(C(=O)COc2ccccc2F)c1)c1cc(F)ccc1O	40%	-8%	-29%	?	1	-1
COc1ccccc1CNC(=O)c1ccc(CS(=O)Cc2cccc(Cl)c2)o1 (stereo unspecified)	12%[57 µM]	1%	2%	-3%	/	0
COc1cccc(OC)c1C(=O)Nc1sc2c(c1C(N)=O)CCN(Cc1ccccc1)C2	16%	79µM*	-31%	-32%	-2	-11
O=C1Nc2c(c(=O)[nH]c(=O)n2Cc2ccccc2)C1(NS(=O)(=O)c1ccccc1)C(F)(F)F (stereo unspecified)	28%	45µM*	-3%	-1%	-17	5
CCCCC[n+]1cccc2c3ccccc3ccc21	14%	50µM*	?	34%	13	5
